Data reported in PubChem BioAssay (NCI).
About 83,000 compounds went through this panel and 20% of them were active in at least one assay; those are over-represented in the sample as a whole.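 48-hour exposure, single concentration, 96-well plates; percent growth endpoint where 0 means no net growth. Active: below 10.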 The source made the active and inactive calls.

Key:
Assay in all cases: NCI-60 one-dose screen, 48 h (100 = growth as untreated, 0 = no growth, -100 = all killed)
Settings in all cases: 10 µM unless noted
T-47D breast = tested on: T-47D breast
BT-549 breast = tested on: BT-549 breast
MDA-MB-435 melanoma = tested on: MDA-MB-435 melanoma
SW-620 colon = tested on: SW-620 colon
MCF7 breast = tested on: MCF7 breast
HCT-116 colon = tested on: HCT-116 colon
HCC-2998 colon = tested on: HCC-2998 colon
KM12 colon = tested on: KM12 colon

Measured: growth

COc1cc2nc(N3CCCC3)nc(NCc3ccccc3)c2cc1OC
active: T-47D breast 7.79% | MDA-MB-435 melanoma 6.99%
inactive: BT-549 breast 70.5% | SW-620 colon 55.9% | MCF7 breast 29.4% | HCT-116 colon 28.2% | HCC-2998 colon 55.4% | KM12 colon 96.3%

COc1ccc2cc(-c3nn(-c4ccc(C(=O)O)cc4)cc3CO)ccc2c1
inactive: T-47D breast 98.5% | BT-549 breast 93.5% | MDA-MB-435 melanoma 98.6% | SW-620 colon 107% | MCF7 breast 91% | HCT-116 colon 91% | HCC-2998 colon 100% | KM12 colon 101%

COc1ccc(C(=O)/C=C/c2cccnc2Nc2cc(OC)c(OC)c(OC)c2)cc1
inactive: T-47D breast 44.1% | BT-549 breast 36.3% | MCF7 breast 12.9% | HCT-116 colon 13.7% | HCC-2998 colon 22.9% | KM12 colon 14%
active: MDA-MB-435 melanoma 2.91% | SW-620 colon -42.5%

COc1ccc(CCNc2nc3c(c(=O)n(Cc4ccc(Br)cc4)c(=O)n3C)n2C)cc1OC
inactive: T-47D breast 66.2% | BT-549 breast 86.5% | MDA-MB-435 melanoma 99.2% | SW-620 colon 99.5% | MCF7 breast 94.4% | HCT-116 colon 90.5% | HCC-2998 colon 101% | KM12 colon 100%

O=S(=O)(Nc1ccc(I)cc1F)c1ccc(-c2cnc(C3CC3)o2)cc1
inactive: T-47D breast 52% | BT-549 breast 45.7% | SW-620 colon 27.2% | MCF7 breast 27.9% | HCT-116 colon 40.8% | HCC-2998 colon 76.9% | KM12 colon 52.9%
active: MDA-MB-435 melanoma 2.11%

COc1cc2nnc3c4cccnc4[nH]c3c2cc1OC
active: SW-620 colon 9.61% | MCF7 breast 2.75% | HCT-116 colon 5.66%
inactive: T-47D breast 24.5% | BT-549 breast 72.9% | MDA-MB-435 melanoma 49.7% | HCC-2998 colon 88% | KM12 colon 32%

O=C(COc1ccc(/C=C2\COc3ccccc3C2=O)cc1)Nc1nccs1
active: BT-549 breast 2.68%
inactive: T-47D breast 90% | MDA-MB-435 melanoma 105% | SW-620 colon 69.1% | MCF7 breast 15% | HCT-116 colon 38.1% | HCC-2998 colon 168% | KM12 colon 43.3%

Nc1ccc(S(=O)(=O)O)c2ccc(N=Nc3ccc(N=Nc4ccc(S(=O)(=O)O)cc4)c4ccccc34)c(O)c12
inactive: T-47D breast 124% | BT-549 breast 107% | MDA-MB-435 melanoma 122% | SW-620 colon 93.5% | MCF7 breast 101% | HCT-116 colon 99.4% | HCC-2998 colon 105% | KM12 colon 99%

COc1ccc(C2Nc3c(c(C(C)(C)C)nn3-c3ccccc3)C(=O)CS2)cc1 (stereo not drawn)
inactive: T-47D breast 96.5% | BT-549 breast 122% | MDA-MB-435 melanoma 106% | SW-620 colon 107% | MCF7 breast 92.9% | HCT-116 colon 97.7% | HCC-2998 colon 102% | KM12 colon 98.2%

COc1cc2nc(N3CCCC3)nc(Nc3ccccc3)c2cc1OC
inactive: KM12 colon 33%
active: T-47D breast -49.1% | BT-549 breast -70.9% | MDA-MB-435 melanoma -61.4% | SW-620 colon -20.4% | MCF7 breast -71.6% | HCT-116 colon -79.4% | HCC-2998 colon -51.2%

COc1ccc(S(=O)(=O)N2CCCCC2)cc1NC(=O)c1[nH]c(C)c2c1CCCCC2=O
inactive: T-47D breast 15.2% | BT-549 breast 50.1% | MDA-MB-435 melanoma 21.7% | SW-620 colon 54% | MCF7 breast 12.3% | HCT-116 colon 17.6% | HCC-2998 colon 15.8% | KM12 colon 24.9%

CCNC(=O)Oc1ccc(/C(=C(\C)c2ccc(Cl)cc2)c2ccc(OCCN3CCCCC3)cc2)cc1
active: SW-620 colon 9.64%
inactive: T-47D breast 27.8% | BT-549 breast 72.8% | MDA-MB-435 melanoma 43.4% | MCF7 breast 21.7% | HCT-116 colon 37.4% | HCC-2998 colon 75.1% | KM12 colon 37.3%

O=C1/C(=C/c2ccc(Cl)cc2)SC(=S)N1CCc1ccc(O)cc1
inactive: T-47D breast 54.2% | BT-549 breast 101% | MDA-MB-435 melanoma 92.9% | SW-620 colon 101% | MCF7 breast 114% | HCT-116 colon 102% | HCC-2998 colon 107% | KM12 colon 93.6%

CN(C)S(=O)(=O)c1cccc(-c2nc3sc4c(c3c(=O)[nH]2)CCCC4)c1
inactive: BT-549 breast 31.9% | MDA-MB-435 melanoma 43.9% | SW-620 colon 13.7% | MCF7 breast 53.4% | KM12 colon 43.9%
active: T-47D breast -22.1% | HCT-116 colon -41.3% | HCC-2998 colon -50.5%

Cn1cc(-c2nonc2-c2cn(C)c3ccc(F)cc23)c2ccccc21
active: MDA-MB-435 melanoma -26%
inactive: T-47D breast 37.3% | BT-549 breast 56.1% | SW-620 colon 22% | MCF7 breast 21.3% | HCT-116 colon 11.6% | HCC-2998 colon 25.9% | KM12 colon 14.7%

COc1ccc(/C=C/C(=O)c2ccc(O)c(CN3CCN(c4cc5c(cc4F)c(=O)c(C(=O)O)cn5C4CC4)CC3)c2)cc1
inactive: T-47D breast 37.6% | BT-549 breast 17.7% | MDA-MB-435 melanoma 28.3% | SW-620 colon 17.5% | HCC-2998 colon 43.5% | KM12 colon 24.8%
active: MCF7 breast 8.68% | HCT-116 colon 9.41%

O=C1Nc2ccc(Br)cc2C12Oc1ccccc1C1CC(c3ccc(F)cc3)=NN12 (stereo not drawn)
inactive: T-47D breast 85.9% | BT-549 breast 91.8% | MDA-MB-435 melanoma 99.8% | SW-620 colon 99% | MCF7 breast 83.5% | HCT-116 colon 92.3% | HCC-2998 colon 97.8% | KM12 colon 86.3%

Cc1cc(N2CCCC2)nc(NC2CCCC(Nc3ccnc4cc(Cl)ccc34)C2)n1 (stereo not drawn)
active: T-47D breast -35.1% | BT-549 breast -57.9% | MDA-MB-435 melanoma -92.6% | SW-620 colon -58.3% | MCF7 breast -13.2% | HCT-116 colon -87.1% | HCC-2998 colon -40.4% | KM12 colon -62.4%

Cn1cc(-c2nonc2-c2c[nH]c3ccccc23)c2cccnc21
inactive: T-47D breast 27% | BT-549 breast 58.6% | SW-620 colon 14.1% | MCF7 breast 19.4% | HCT-116 colon 24.3% | HCC-2998 colon 69.9% | KM12 colon 20.1%
active: MDA-MB-435 melanoma -22.6%

CC1=C/C(=C(\c2ccc(N(C)C)cc2)c2ccc([N+](C)(C)C)cc2)C=CC1=[N+](C)C
inactive: T-47D breast 52.2% | BT-549 breast 96.1% | MDA-MB-435 melanoma 78.4% | SW-620 colon 66.5% | MCF7 breast 59.9% | HCT-116 colon 36.1% | HCC-2998 colon 77.3% | KM12 colon 61.4%

O=C1/C(=C/c2ccccc2)SC(=S)N1CCc1ccc(O)cc1
inactive: T-47D breast 54.3% | BT-549 breast 106% | MDA-MB-435 melanoma 96.2% | SW-620 colon 95.6% | MCF7 breast 112% | HCT-116 colon 95.9% | HCC-2998 colon 107% | KM12 colon 87.8%

C#Cc1cccc(NC(=O)c2ccccc2NC(=O)CCl)c1
inactive: T-47D breast 77.7% [8.25 µM] | BT-549 breast 61.6% [8.25 µM] | MDA-MB-435 melanoma 89.9% [8.25 µM] | SW-620 colon 79.5% [8.25 µM] | MCF7 breast 67.9% [8.25 µM] | HCT-116 colon 49.4% [8.25 µM] | HCC-2998 colon 99.2% [8.25 µM] | KM12 colon 99.7% [8.25 µM]

CCOC(=O)c1c(C)oc2ncnc(N3CCN(C(=O)COc4ccc(SC)cc4)CC3)c12
inactive: T-47D breast 61.7% | BT-549 breast 90.8% | MDA-MB-435 melanoma 103% | SW-620 colon 102% | MCF7 breast 92.6% | HCT-116 colon 91.6% | HCC-2998 colon 110% | KM12 colon 95.6%

Cc1cc(N2CCCCC2)nc(NC2CCCC(Nc3ccnc4cc(Cl)ccc34)C2)n1 (stereo not drawn)
active: T-47D breast -58.5% | BT-549 breast -67% | MDA-MB-435 melanoma -92% | SW-620 colon -66.7% | MCF7 breast -50.2% | HCT-116 colon -86.6% | HCC-2998 colon -62.3% | KM12 colon -29.7%

Nc1nc2ncc(CCNc3ccc(C(=O)O)cc3)nc2c(=O)[nH]1
inactive: T-47D breast 115% | BT-549 breast 124% | MDA-MB-435 melanoma 112% | SW-620 colon 110% | MCF7 breast 110% | HCT-116 colon 104% | HCC-2998 colon 117% | KM12 colon 111%

CC(=O)Nc1ccc(S(=O)(=O)Nc2cccc(-c3nc(-c4ccc(NC(=O)c5cccnc5)cc4Cl)no3)c2)cc1
inactive: T-47D breast 14% | BT-549 breast 33.3% | SW-620 colon 29.5% | MCF7 breast 17.1% | HCT-116 colon 30.4% | HCC-2998 colon 69.1% | KM12 colon 28.7%
active: MDA-MB-435 melanoma 6.69%

COc1cc(/C=C/C(=O)c2c(C)oc3nc[nH]c(=O)c23)cc(OC)c1OC
inactive: T-47D breast 58.9% | BT-549 breast 72.6% | MDA-MB-435 melanoma 74.4% | SW-620 colon 77.5% | MCF7 breast 47.9% | HCT-116 colon 61.3% | HCC-2998 colon 112% | KM12 colon 96.9%

Cn1ccnc1C(=O)/C=C/c1ccc(CC(=O)Nc2ccccc2)cc1
inactive: T-47D breast 15.2% | BT-549 breast 22.4% | MDA-MB-435 melanoma 13.5% | MCF7 breast 12% | HCT-116 colon 18.2% | HCC-2998 colon 29%
active: SW-620 colon 2.2% | KM12 colon 3.7%

C=C(C)C1CC(O)C2(C)CCCC3C2C1CC(C)C3(C)CC/C(C)=C/C(O)C1CCC(=O)c2c(OC)cc(OC)cc21 (stereo not drawn)
inactive: T-47D breast 37.2% | BT-549 breast 60.4% | MDA-MB-435 melanoma 41.7% | SW-620 colon 47.1% | MCF7 breast 30.1% | HCT-116 colon 28.5% | HCC-2998 colon 76.9% | KM12 colon 40.9%

O=C1/C(=C/N2N=C(c3ccc4ccccc4c3)CC2c2ccccc2O)SC(=S)N1c1cccnc1 (stereo not drawn)
active: BT-549 breast 6.36% | MDA-MB-435 melanoma -48.7%
inactive: T-47D breast 44.5% | SW-620 colon 24% | MCF7 breast 17.3% | HCT-116 colon 10.9% | HCC-2998 colon 28.5% | KM12 colon 18.2%

O=C1CC(=NCC(=O)n2c(-c3ccccc3)nc3ccccc32)NN1
inactive: T-47D breast 89.4% | BT-549 breast 107% | MDA-MB-435 melanoma 105% | SW-620 colon 100% | MCF7 breast 72.7% | HCT-116 colon 94.6% | HCC-2998 colon 109% | KM12 colon 101%
